# PubChem BioAssay (NCI)
# About 83,000 compounds went through this panel and 20% of them were active in at least one assay; those are over-represented in the sample as a whole.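 Growth was measured after 48 h exposure to one concentration of compound in 96-well plates. Values under 10 count as active.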 Values without a mark were called inactive. Active and inactive are the calls of the source.
# What was measured:
# Assay in all cases: NCI-60 one-dose screen, 48 h (100 = growth as untreated, 0 = no growth, -100 = all killed)
# NCI-H23 lung = conditions: 10 µM unless noted
# NCI-H226 lung = conditions: 10 µM unless noted
# NCI-H322M lung = conditions: 10 µM unless noted
# HOP-62 NSCLC = conditions: 10 µM unless noted
# NCI-H460 lung = conditions: 10 µM unless noted
# HOP-92 NSCLC = conditions: 10 µM unless noted
# NCI-H522 lung = conditions: 10 µM unless noted
# 786-0 renal = conditions: 10 µM unless noted
# COLO 205 colon = conditions: 10 µM unless noted
# DU-145 prostate = conditions: 10 µM unless noted
# K-562 leukemia = conditions: 10 µM unless noted
# MALME-3M melanoma = conditions: 10 µM unless noted
# MDA-MB-231 breast = conditions: 10 µM unless noted
# SF-268 CNS = conditions: 10 µM unless noted
# SF-295 CNS = conditions: 10 µM unless noted
# SF-539 CNS = conditions: 10 µM unless noted
# M14 melanoma = conditions: 10 µM unless noted
# RXF 393 renal = conditions: 10 µM unless noted
# UACC-257 melanoma = conditions: 10 µM
# A549/ATCC NSCLC = conditions: 10 µM unless noted
SMILES,growth (NCI-H23 lung) [%],growth (NCI-H226 lung) [%],growth (NCI-H322M lung) [%],growth (HOP-62 NSCLC) [%],growth (NCI-H460 lung),growth (HOP-92 NSCLC),growth (NCI-H522 lung),growth (786-0 renal),growth (COLO 205 colon),growth (DU-145 prostate),growth (K-562 leukemia),growth (MALME-3M melanoma) [%],growth (MDA-MB-231 breast),growth (SF-268 CNS),growth (SF-295 CNS),growth (SF-539 CNS),growth (M14 melanoma),growth (RXF 393 renal) [%],growth (UACC-257 melanoma) [%],growth (A549/ATCC NSCLC) [%]
CC(C)(C)OC(=O)N1C/C(=C\c2cccs2)C(=O)/C(=C/c2cccs2)C1,96.3,93.1,94.3,89,105%,82.2%,79.5%,81.4%,117%,107%,75.8%,95.8,101%,91.8%,98.9%,99%,98.3%,,,
Cc1ccc2c(c1)C(C)Cc1c(ncnc1-n1cnc3ccccc31)N2C (stereo not given),28.9,72.4,43,38.1,4.64% (active),62.6%,-15.3% (active),30.9%,-11.5% (active),8.43% (active),6.64% (active),65.6,25.1%,34.1%,-11.4% (active),-33.1% (active),18.1%,21.5,,
COc1ccc(-c2nc3sccn3c2-c2ccnc(NCCCNS(=O)(=O)c3ccc(C)cc3)n2)cc1,26.6,13.7,65,86.5,40%,67.5%,21.4%,43.6%,11.5%,34.1%,19.9%,54.7,23.5%,38.1%,21.4%,56.9%,23.2%,34.6,40,
O=C(O)Cc1ccc2c(c1)Cc1cccnc1O2,98.9,,109,106,105%,112%,95.7%,98%,111%,107%,114%,98.5,111%,103%,108%,99.7%,103%,91.2,106,
CC1(C)OC2COC3(C(=O)O)OC(C)(C)OC3C2O1 (stereo not given),97.8,,98.6,91.2,103%,98.3%,90.2%,104%,98.8%,108%,101%,109,88.3%,95.9%,103%,101%,99.9%,111,,95.5
COc1ccc(C(=O)/C=C/c2ccc(/C=C/c3cc(OC)c(OC)c(OC)c3)cc2)cc1,43.5,,64.8,71,59.6%,51.9%,5.55% (active),67.7%,68.1%,68.4%,14.4%,66.8,76.8%,66.2%,57.9%,86.3%,67%,71.3,72.5,36.3
COc1ccc([N+](=O)[O-])c(/C=C/C(=O)c2ccccn2)c1,91.3,,83.4,78.5,89.4%,66.9%,90.1%,93.4%,89.1%,28.5%,21%,91,86.2%,89.1%,133%,95.2%,104%,74.1,96.9,87.8
CCC1CCc2nc3sc(C(=O)Nc4ccccc4C)c(N)c3cc2C1 (stereo not given),51.1,,56.5,54.5,31.5%,41.9%,28.6%,50.6%,17%,22.7%,24.1%,28.3,66.6%,49.9%,15.3%,23.9%,19.8%,26.1,54.2,41.2
c1ccn2nnnc2c1,94.8,,102,87,105%,103%,101%,94.3%,90.6%,103%,97.5%,98.5,,101%,101%,95.5%,-54.6% (active),110,101,94.3
COc1ccc(C2CC(=O)Nc3c2c(C)nn3-c2nc3ccccc3[nH]2)cc1OC (stereo not given),48.7,,75.9,67.8,63.7%,89.3%,98.2%,87.5%,106%,86.6%,63%,38.5,87.1%,69.9%,-9% (active),97.7%,48.1%,12.2,89,61.1
COc1ccc(/C=C/C(=O)OCC(=O)NNC(=O)c2ccccc2)cc1OC,106,,117,84.1,110%,79.3%,104%,99.8%,118%,101%,90.2%,105,94.8%,108%,89.6%,91%,107%,97.1,,99.2
COc1cc(-c2nc(-c3nc4ccccc4[nH]3)cc3c2[nH]c2ccccc23)cc(OC)c1OC,41.3,,73.8,45.1,30%,9.1% (active),57.2%,82.6%,26.9%,53.8%,31.9%,32.7,61.3%,47.8%,1.13% (active),68.4%,23.4%,70.6,41.7,22.5
Cc1cc(C)c(S(=O)(=O)N2CCN(c3cc4c(cc3F)c(=O)c(C(=O)O)cn4C3CC3)CC2)c(C)c1,57.4,,74.7,57.3,39.5%,46.9%,67.3%,75.6%,57.6%,71.4%,63.5%,59.7,84.6%,56.7%,33.3%,46.5%,63.5%,51.3,86.9,20.3
CCN(CC)CCCNc1nc(C)cc(Nc2ccc3nc(C)cc(N)c3c2)n1,93,,95.5,81,110%,97.5%,93.3%,97.8%,97.4%,116%,106%,107,103%,92.9%,95.1%,103%,96.6%,117,,81
C=C1C(=O)O[C@H]2[C@H]1CC/C(COC(=O)NCc1cc(OC)c(OC)c(OC)c1)=C\CC[C@@]1(C)O[C@@H]21,86.8,,99.5,80.4,94%,72.4%,-42.6% (active),40.3%,17.6%,43.3%,16.3%,101,56.5%,68.5%,99.4%,65.1%,49.9%,60.4,,88.1
O=C(CCl)NCCNc1nccc(Nc2ccc(S(=O)(=O)Nc3ccccn3)cc2)n1,22.6,,56.5,26,2.9% (active),31.2%,-63.9% (active),-34.5% (active),61.1%,14.4%,17%,10.2,2.46% (active),9.86% (active),36.2%,-15.2% (active),3.17% (active),36.9,31.5,56.8
